KCNQ2 block – rat KCNQ2 potassium channel inhibitors, primary screen, cell-based, CHO-K1, FluxOR thallium flux, B-score. Potassium voltage-gated channel subfamily KQT member 2 (Rattus norvegicus), O88943. 1.1% of 310,000 active. 20 min; stronger effect = lower value. B-score at 10 µM;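 active = fluorescence ratio B-score at most minus 3 library SDs, with starting brightness B-score within 2 library SDs, cut at about -5.5 in these data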
Target sequence (O88943 whole entry, looked up): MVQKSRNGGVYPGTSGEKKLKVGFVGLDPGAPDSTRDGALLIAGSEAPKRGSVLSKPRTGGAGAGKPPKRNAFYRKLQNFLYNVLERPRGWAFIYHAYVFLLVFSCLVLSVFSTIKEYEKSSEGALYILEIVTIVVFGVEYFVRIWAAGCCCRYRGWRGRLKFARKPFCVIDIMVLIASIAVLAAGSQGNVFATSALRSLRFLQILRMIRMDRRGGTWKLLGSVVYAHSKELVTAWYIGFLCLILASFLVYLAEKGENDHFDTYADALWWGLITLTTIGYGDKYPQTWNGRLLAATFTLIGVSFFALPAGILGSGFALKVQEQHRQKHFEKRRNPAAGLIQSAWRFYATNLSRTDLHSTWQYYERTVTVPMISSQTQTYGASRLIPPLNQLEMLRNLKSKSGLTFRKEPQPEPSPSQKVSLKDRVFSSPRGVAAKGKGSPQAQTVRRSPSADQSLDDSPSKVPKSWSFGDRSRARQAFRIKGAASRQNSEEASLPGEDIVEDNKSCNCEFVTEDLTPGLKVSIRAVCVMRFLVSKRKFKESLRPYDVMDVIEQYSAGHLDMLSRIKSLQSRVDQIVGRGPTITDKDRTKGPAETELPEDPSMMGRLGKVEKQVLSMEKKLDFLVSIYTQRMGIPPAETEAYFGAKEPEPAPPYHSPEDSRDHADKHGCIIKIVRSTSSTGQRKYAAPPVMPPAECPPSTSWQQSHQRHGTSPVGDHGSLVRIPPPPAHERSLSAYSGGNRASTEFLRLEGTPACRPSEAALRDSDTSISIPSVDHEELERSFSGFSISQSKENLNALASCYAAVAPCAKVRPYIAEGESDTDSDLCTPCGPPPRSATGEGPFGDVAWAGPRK
KCNQ2 pot – potentiators of rat KCNQ2 potassium channel. Potassium voltage-gated channel subfamily KQT member 2 (Rattus norvegicus), O88943. CHO-K1 KCNQ2, FluxOR thallium flux fluorescence; stronger effect = higher value. B-score at 10 µM. 0.54% of 310,000 active. AID 2239, 2010;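 active = fluorescence ratio B-score at least 3 SD of library B-scores, with initial fluorescence B-score within 3 of them, cut at about 5.3 in these data; same plate scores as AID 2156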;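 also: B-score of peak minus minimum over baseline fluorescence ratio after K+ and Tl+ stimulus; positive B-score means potentiation of KCNQ2 with more thallium influx and brighter signal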
Kir21 conf inh – mouse Kir2.1 channel blockers, retest, confirmation, cell-based, FluxOR thallium flux, duplicate; shares compounds with KCNQ2 pot; Kir2.1-expressing cells, FluxOR thallium flux fluorescence; stronger effect = lower value; Tl flux remaining, % of negative control (stronger effect = lower value), % at 10 µM; 41% of 2,300 active;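 active = Primary-screen hit whose thallium flux fell at least 3 control SD below untreated wells in both duplicates, with normal baseline fluorescence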;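 also: 0% = blank wells without stimulus and 100% = stimulated no-compound controls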
HEK293 Tl flux – counter-screen for Kir2.1 inhibitors: effect in parental HEK293 cells | shares compounds with KCNQ2 pot | FluxOR thallium flux fluorescence; 0% = unstimulated blank wells | FluxOR signal as % of negative control (100 = no effect), % at 10 µM | 19% of 2,300 active;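 active = dye signal at least 3 control SD above or below untreated wells in both duplicates, raw fluorescence within 3, either direction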;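 also: percent is based on the flux ratio of peak minus minimum fluorescence over baseline F0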
CHO-K1 ctr – nonspecific thallium flux increase in parental CHO-K1, confirmation, counter-screen for KCNQ2 potentiator project, cell-based, FluxOR thallium flux, duplicate | 43% of 1,200 active | activity increase over 3SD of controls, % at 10 µM | shares compounds with KCNQ2 pot | parental CHO-K1 cells, FluxOR thallium flux fluorescence; zero = vehicle mean+3SD, 100% = vehicle-minus-blank window;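 active = signal rise of at least 3 SD above the untreated control mean, in both duplicate wells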;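 also: counter screen of KCNQ2 potentiator hits so any rise reflects channel-independent effects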
KCNQ1 pot spec – human KCNQ1 channel potentiation off-target, confirmation, selectivity assay for KCNQ2 potentiator project, cell-based, CHO, FluxOR thallium flux. CHO KCNQ1 stable, FluxOR thallium flux fluorescence; beyond 3SD, as % of vehicle-control signal. shares compounds with KCNQ2 pot. activation over 3SD threshold, % at 10 µM. AID 2283, 2010. 28% of 1,200 active;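 active = fluorescence ratio rise of at least 3 SD of vehicle wells above their mean, in both replicate wells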;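 also: 0% = vehicle mean plus 3 SD and 100% = vehicle minus unstimulated blank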
KCNQ2 pot conf – rat KCNQ2 channel potentiators, confirmation, cell-based, CHO, FluxOR thallium flux, duplicate. shares compounds with KCNQ2 pot. CHO-KCNQ2 cells, FluxOR thallium flux fluorescence. potentiation, less the hit threshold, % at 10 µM. 68% of 1,200 active;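 active = fluorescence ratio rising 3 SD or more over the vehicle control mean in both replicates, plus primary screen hit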;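 also: peak minus minimum thallium fluorescence divided by baseline after K/Tl stimulus; 0% = vehicle mean plus 3 SD and 100% = vehicle minus unstimulated blank difference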
Kir2-1 sel – mouse Kir2.1 channel activation off-target, confirmation, selectivity assay for KCNQ2 potentiator project, cell-based, HEK293, FluxOR thallium flux; activity over 3SD threshold, % at 10 µM; shares compounds with KCNQ2 pot; HEK293 Kir2.1, FluxOR thallium flux fluorescence; 2% of 1,200 active;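 active = fluorescence ratio rise of at least 3 SD above the vehicle-control mean, seen in both replicates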;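 also: 0% = vehicle mean plus 3 SD and 100% = vehicle minus no-stimulus blank window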
KCNQ2 W236L pot – potentiators of retigabine-insensitive KCNQ2 W236L, mechanism study for KCNQ2 potentiator project, cell-based, rat KCNQ2 W236L, CHO, automated patch clamp; shares compounds with KCNQ2 pot; automated patch clamp current; current increase over 3SD of negative controls (%), stronger effect = higher value, % at 25 µM; 10% of 940 active; AID 2558, 2010;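 active = current increase at least 3 SD of the untreated controls above them in both duplicate recordings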
Active calls of the source: *. Hits are enriched below; roughly 1.6% of the tested compounds scored in any of these assays.

CC(=O)C1=C(S(=O)(=O)c2ccc(C)cc2)CS(=O)(=O)C1 was read as KCNQ2 block inactive, KCNQ2 pot 17*, Kir21 conf inh inactive, HEK293 Tl flux 72%*, CHO-K1 ctr -8, KCNQ1 pot spec -4, KCNQ2 pot conf 77*, Kir2-1 sel -41 and KCNQ2 W236L pot 76%*.
`Cn1c(SCCC#N)nnc1-c1ccc(F)cc1` gave KCNQ2 block inactive and KCNQ2 pot 0.45.
COc1cccc(N(C(=O)c2snc(C(N)=O)c2N)C(C(=O)NCc2ccccc2)c2ccc(O)cc2)c1 (configuration not stated) was read as KCNQ2 block inactive and KCNQ2 pot 2.6.
Screening O=C1C=CC(=O)C(C2=C3C(=O)N(CCc4ccccc4)CC(=O)N3CCC2)=C1 returned KCNQ2 block inactive, KCNQ2 pot 0.29, Kir21 conf inh 69%* and HEK293 Tl flux 69%*.
CCCCN(CCCC)c1nc(OC)nc(-n2nnc(C(C)=O)c2C)n1 was read as KCNQ2 block inactive, KCNQ2 pot 8*, Kir21 conf inh inactive, HEK293 Tl flux inactive, CHO-K1 ctr -12, KCNQ1 pot spec -8, KCNQ2 pot conf -8, Kir2-1 sel -43 and KCNQ2 W236L pot inactive.
Screening CCN(CCNCC(O)COCc1ccc(Cl)cc1)c1cccc(C)c1 (configuration not stated) returned KCNQ2 block inactive, Kir21 conf inh 36%* and HEK293 Tl flux inactive.
Screening COc1cc(OC)cc(C(=O)Nc2ccc(C(=O)c3ccncc3)cc2)c1 returned KCNQ2 block inactive, KCNQ2 pot 11*, Kir21 conf inh inactive, HEK293 Tl flux inactive, CHO-K1 ctr 28*, KCNQ1 pot spec 42*, KCNQ2 pot conf 20*, Kir2-1 sel -36 and KCNQ2 W236L pot inactive.
For Cc1cccc(N(C)C(=O)CN(C)S(=O)(=O)c2ccc3c(c2)c(=O)n(C)c(=O)n3C)c1 the results were KCNQ2 block inactive and KCNQ2 pot 0.93.
Screening O=C(COc1ccccc1)Nc1ccccc1N1CCCCC1 returned KCNQ2 block inactive.
For O=C(CCc1ccccc1)Nc1ccc(NC(=O)c2ccco2)cc1 the results were KCNQ2 block inactive and KCNQ2 pot 0.76.
`Cc1nn(C)c(C)c1CN(C)S(=O)(=O)c1ccc(F)cc1` gave KCNQ2 block inactive and KCNQ2 pot 1.3.
`CCCCOC(=O)Cn1c(=O)n(CC(=O)OCCCC)c2ccccc21` gave KCNQ2 block inactive, Kir21 conf inh inactive and HEK293 Tl flux inactive.
`CCC(C)NC(=O)C1CCN(S(=O)(=O)c2ccc(Br)s2)CC1` (configuration not stated) gave KCNQ2 block inactive and KCNQ2 pot 0.77.
COc1cc(/C=C/c2ccc3cccc(OC)c3n2)c(O)c([N+](=O)[O-])c1 was read as KCNQ2 block inactive and KCNQ2 pot 0.63.
CC1=NN(C(=O)c2csc(C)c2)C(O)(C(F)(F)F)C1 (configuration not stated) was read as KCNQ2 block inactive and KCNQ2 pot 2.9.
For NC(=O)c1ccsc1NC(=O)COC(=O)C1CC2CCCC(C1)C2=O (configuration not stated) the results were KCNQ2 block inactive.
`O=C(COc1ccccc1)NCc1ccccc1` gave KCNQ2 block inactive and KCNQ2 pot 0.27.
Screening COc1ccc(CSC(=N)N)cc1[N+](=O)[O-] returned KCNQ2 block inactive and KCNQ2 pot 0.48.
Screening CCC(C(=O)N1CCN(c2ccccc2OC)CC1)c1ccccc1 (configuration not stated) returned KCNQ2 block inactive.
For CN(C)CCCN(C(=O)c1ccc(Br)s1)c1nc2cc3c(cc2s1)OCCO3 the results were KCNQ2 block inactive, Kir21 conf inh inactive and HEK293 Tl flux inactive.
O=C(Nc1cccc(F)c1)N(Cc1ccc(Cl)cc1)CC(O)C(F)(F)F (configuration not stated) was read as KCNQ2 block inactive, KCNQ2 pot 6.7*, Kir21 conf inh inactive, HEK293 Tl flux inactive, CHO-K1 ctr -1, KCNQ1 pot spec 40*, KCNQ2 pot conf 14*, Kir2-1 sel -27 and KCNQ2 W236L pot inactive.
`CO/N=C(/COc1ccc(F)cc1)c1ccc(OC)cc1` gave KCNQ2 block inactive.
For CCOc1cc(N2CCOCC2)c(OCC)cc1NC(=O)CC12CC3CC(CC(C3)C1)C2 the results were KCNQ2 block inactive, KCNQ2 pot 23*, Kir21 conf inh inactive, HEK293 Tl flux inactive, CHO-K1 ctr -18, KCNQ1 pot spec -25, KCNQ2 pot conf 113*, Kir2-1 sel -28 and KCNQ2 W236L pot 0.7%*.
Screening O=C(CCN=C1NS(=O)(=O)c2ccccc21)OCc1cccc(Cl)c1 returned KCNQ2 block inactive.
For N#Cc1cccc(Nc2c3c(nc4ccccc24)CCC3)c1 the results were KCNQ2 block inactive.
For O=[N+]([O-])c1ccccc1S(=O)(=O)N1CCCc2ccccc21 the results were KCNQ2 block inactive.
`Cc1cccc(NC(=O)C2CC2c2ccccc2)c1C` (configuration not stated) gave KCNQ2 block inactive, KCNQ2 pot 18*, Kir21 conf inh inactive, HEK293 Tl flux inactive, CHO-K1 ctr -6, KCNQ1 pot spec -11, KCNQ2 pot conf 47*, Kir2-1 sel -23 and KCNQ2 W236L pot inactive.
Screening Clc1ccc2c(c1)-c1nnc(Br)n1-c1ccccc1S2 returned KCNQ2 block inactive, KCNQ2 pot 1, Kir21 conf inh 66%* and HEK293 Tl flux 70%*.
For Cc1ccc(C)c(C(=O)COC(=O)CCCC(=O)Nc2cc(C(F)(F)F)ccc2Cl)c1 the results were KCNQ2 block inactive and KCNQ2 pot 0.03.
`CC(=O)c1cc(C(=O)c2ccccc2)sc1Nc1ccccc1` gave KCNQ2 block inactive and KCNQ2 pot 0.03.
`COC(=O)C1(S(=O)(=O)c2ccc(C)cc2)CCOCC1` gave KCNQ2 block inactive and KCNQ2 pot 0.68.

Screening results as filed in PubChem BioAssay.
